# Measurements reported in PubChem BioAssay AID1345085 (National Center for Advancing Translational Sciences (NCATS), 2018).
# Inconclusive results are not listed. A number with no mark means an inactive call. The source made the active and inactive calls. Calls come from the whole dose curve; as a rule, active = well fitted cell-killing curve with a large enough effect; inconclusive = small, poorly fitted or top-dose-only effect, or effect the other way; inactive = no such curve, though single readings can be large or run the other way.
# System: Es-2
# Experiment: Confirmatory qHTS for gynecologic anti-cancer compounds from libraries of approved drugs and bioactive compounds; note: nearly all actives have a fitted effect of over 55% in size
# Details: gynecologic cancer cell panel viability, ATPlite luminescence, 48 h; series mostly up to 57.6 µM; activity change, negative = viability loss: at the top concentration
# Method in brief: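 IC50 values derive from an ATPlite ATP-content luminescence assay following 48 h treatment at 37 C. Each compound ran as an 11-concentration, threefold series (57.5 uM to 0.977 nM); HEK 293T served as control line for selectivity index.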
# % is set by controls: 0 for no effect and ±100 for the full control effect; potency is the fitted concentration of half-maximal effect.
SMILES,Potency,"activity change, negative = viability loss"
Cc1cc(Nc2cc(N3CCN(C)CC3)nc(/C=C/c3ccccc3)n2)n[nH]1,24.3 µM (active),–
Cc1ccc(C(=O)Nc2ccc(CN3CCN(C)CC3)c(C(F)(F)F)c2)cc1C#Cc1cnc2cccnn12,6.11 µM (active),–
CN1C(=O)C(Cc2c[nH]c3ccccc23)NC1=S (configuration not stated),–,-13.7% [at 19.5 µM]
COc1cc(Nc2c(C#N)cnc3cc(OCCCN4CCN(C)CC4)c(OC)cc23)c(Cl)cc1Cl,21.7 µM (active),–
COc1cc(F)c(F)c(Nc2ccc(I)cc2F)c1NS(=O)(=O)C1(CC(O)CO)CC1 (configuration not stated),3.85 µM (active),–
COC(C(=O)N1Cc2[nH]nc(NC(=O)c3ccc(N4CCN(C)CC4)cc3)c2C1)c1ccccc1 (configuration not stated),–,30.1%
COc1ccc2c(c1OC)C(=O)O[C@@H]2[C@H]1c2c(cc3c(c2OC)OCO3)CCN1C,–,-1.17%
N=C(N)c1ccc(OCCCCCOc2ccc(C(=N)N)cc2)cc1,–,-18.9%
CCc1c2c(nc3ccc(O)cc13)-c1cc3c(c(=O)n1C2)COC(=O)[C@]3(O)CC,0.0385 µM (active),–
CC(C)n1c(/C=C/[C@@H](O)C[C@@H](O)CC(=O)O)c(-c2ccc(F)cc2)c2ccccc21,5.44 µM (active),–
NC(=O)c1cnc(-c2ccc(C3(N)CCC3)cc2)c(-c2ccccc2)c1,24.3 µM (active),–
CC(C)C[C@H](NC(=O)[C@H](Cc1ccccc1)NC(=O)c1cnccn1)B(O)O,0.0611 µM (active),–
Cc1nc(N)sc1-c1ccnc(Nc2ccc(N3CCOCC3)cc2)n1,9.68 µM (active),–
O=c1c2ccccc2nc2n1CCc1c-2[nH]c2ccccc12,–,-0.16%
Cc1cc(SCc2sc(-c3ccc(C(F)(F)F)cc3)nc2C)ccc1OCC(=O)O,–,-3.41%
COc1cc(N2CCC(N)CC2)ccc1Nc1ncc(Cl)c(-c2c[nH]c3ccccc23)n1,–,-23.3%
NCCOc1cc(C(=O)Nc2cc(OCCN)c3ccccc3n2)nc(C(=O)Nc2cc(OCCN)c3ccccc3n2)c1,–,4.63%
Cn1cc(-c2ccc3ncc(Cc4ccc5ncccc5c4)n3n2)cn1,–,0.637%
C[C@]12CCC(=O)C=C1CC[C@@H]1[C@@H]2[C@@H](O)C[C@@]2(C)[C@H]1CC[C@]2(O)C(=O)CO,–,-15.4%

SMILES,Potency,"activity change, negative = viability loss"
CCCCN(CCCC)C(=O)CN1C[C@H](c2ccc3c(c2)OCO3)[C@@H](C(=O)O)[C@@H]1c1ccc(OC)cc1,–,20.6%
CCN(CC)CCCC(C)Nc1ccnc2cc(Cl)ccc12 (configuration not stated),–,-3.69% [at 19.5 µM]
CN1CCN(Cc2ccc(NC(=O)Nc3ccc(Oc4cc(NC(=O)C5CC5)ncn4)cc3)cc2C(F)(F)F)CC1,0.544 µM (active),–
Cc1nc(Nc2n[nH]c3c2CN(C(=O)NC(CN(C)C)c2ccccc2)C3(C)C)c2sccc2n1 (configuration not stated),4.32 µM (active),–
Cn1cnc([N+](=O)[O-])c1Sc1ncnc2nc[nH]c12,15.3 µM (active),–
O=c1c(-c2ccc(O)cc2)coc2cc(O)cc(O)c12,17.2 µM (active),–
COc1cc2c(cc1-c1c(C)noc1C)ncc1[nH]c(=O)n(C(C)c3ccccn3)c12 (configuration not stated),2.17 µM (active),–
CCOc1cc2ncc(C#N)c(Nc3ccc(F)c(Cl)c3)c2cc1NC(=O)/C=C/CN(C)C,24.3 µM (active),–
Cc1ccc(NC(=O)c2ccc(CN3CCN(C)CC3)cc2)cc1Nc1nccc(-c2cccnc2)n1,–,4.97%
CS(=O)(=O)c1ccc(-c2cnc(N)c(C(=O)Nc3ccccc3)n2)cc1,–,-16.2%
CC(C)Oc1ccc(C(=O)NC(CNC(=O)CN(C)C)Cc2ccc(-c3cn4cccc(C(C)O)c4n3)cc2)cc1Cl (configuration not stated),0.385 µM (active),–
Nc1ncnc2c1ncn2[C@@H]1O[C@H](CO)C[C@H]1O,–,0.037%
COc1ccc2c(c1)c(CC(=O)O)c(C)n2C(=O)c1ccc(Cl)cc1,–,-5.45%
Cc1nc(N)ncc1-c1nc(N2CCOCC2)c2sc(C(C)(C)O)cc2n1,–,-16.4%
CCN[C@H]1C[C@H](C)S(=O)(=O)c2sc(S(N)(=O)=O)cc21,–,0.905%
CCN(CC)CCOc1ccc(/C(=C(\Cl)c2ccccc2)c2ccccc2)cc1,398 µM (active),–
CC(Oc1ccc2[nH]nc(/C=C/c3cnn(CCO)c3)c2c1)c1c(Cl)cncc1Cl (configuration not stated),4.32 µM (active),–
O=C(c1ccc(F)c(F)c1Nc1ccc(I)cc1F)N1CC(O)([C@@H]2CCCCN2)C1,17.2 µM (active),–
